Results from the supplement of paper PMC6555819.

Test system: VDR:RXRa (NR concentration 270 nM, RXRa partner concentration 90 nM)
Assay: PBM binding z-score (relative to random genomic background probes); higher = stronger binding; sequences stand for … in GC…GCGATTGACAGCGTAGAATGAAGG
Experimental: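 Protein-binding microarray (Agilent 4x180K custom design, double-stranded 60-nt probes: 5' GC cap, 34-nt variable region, 24-nt constant primer region; full probe sequence given). Purified or IVT nuclear receptor:RXRα heterodimers (3:1 NR:RXRα, mostly 270:90 nM) or homodimers were incubated for 1 h in PBS with 2% milk and no ligand, then detected with Alexa488 antibodies. Fluorescence from o1-orientation probes (~5 replicates averaged) was converted to z-scores against 500 random hg19 background probes. Variable regions are seed direct-repeat (DR0–DR5) sites, all their single-nucleotide variants and half-site ablations.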

Question: With GCAGAGAGGTGAAACGCAGGTAACTCAGGGTGGC as the sequence, how does the PBM binding z-score read?
Answer: 0.186

Question: GTCCCAAGGTGAATAGGTCGTTGATGAGTAGGCG was tested. Which PBM binding z-score did it give?
Answer: 0.855

Question: How did the PBM binding z-score turn out when CTGACTGGGGCATAAGGTTACCATAAGCCAGCCC was run?
Answer: 0.451

Question: Which PBM binding z-score does the source give for CCTACTGGGCCAAGGTCATTGATCAGTCAAAGCA here?
Answer: 3.15

Question: With ACAAACAGGTGATGAAGGTAACTCAGGCTATCAT as the sequence, how does the PBM binding z-score read?
Answer: 0.56

Question: ATCTCTAGGTAACAAGTTGAGTGAAAGAGAGGAC was tested. Which PBM binding z-score did it give?
Answer: 0.415

Question: Which PBM binding z-score does the source give for GCTGCTAAGTCAACTGATGGTCAGCTAAAGCTCG here?
Answer: -0.619

Question: For TCTGCTAGGTCAGTTGGACAGCTAACGAGCTGCC, which PBM binding z-score is on record?
Answer: -0.155

Question: How did the PBM binding z-score turn out when GCATATAGGTAATACAAGGTGAAATTCCGATTGT was run?
Answer: 0.179

Question: How did the PBM binding z-score turn out when AATACAGAGTCACTAGGCCAGAGTAGGTACGAAT was run?
Answer: -0.0941

Question: With ACTCGGAGGACAAAGGTCAGAGCAACGCCAGTGA as the sequence, how does the PBM binding z-score read?
Answer: 3.39

Question: With CATACAGGGTCAGCTACGCCAGAGTAGGGACGGC as the sequence, how does the PBM binding z-score read?
Answer: 2.74

Question: CGTCCAAGGGCAAAGGTCAGTGAAGAGATGACGG was tested. Which PBM binding z-score did it give?
Answer: 3.89

Question: CCGATTGGGGCAAGGTTACCATAACGCACAGCCA was tested. Which PBM binding z-score did it give?
Answer: 0.0829

Question: With AGAACGAGGGCAATGAGTTGATAGGACGGGTGGC as the sequence, how does the PBM binding z-score read?
Answer: 5.22

Question: TCTTGTAGATCATCAGGTTAAGAAAGCTGGCCAA was tested. Which PBM binding z-score did it give?
Answer: 0.814

Question: TCTGTTAGGTCAACGATGGTCAGCTAATCTGCTA was tested. Which PBM binding z-score did it give?
Answer: 2.46

Question: How did the PBM binding z-score turn out when TCTTGTAGAGCAAGCAGGTTAAGAAAGCCTGAGT was run?
Answer: -0.323

Question: Which PBM binding z-score does the source give for TAGCCTAGGTCATGGTCCAGTATACCACGCGAAC here?
Answer: 2.14

Question: Which PBM binding z-score does the source give for CCTCCTGGGCCACGAAAGGTCATTGATTCAGTGA here?
Answer: 4.04

Question: Which PBM binding z-score does the source give for TGAATGAGGTTATAAGATGAGGGAACGTTGCAAA here?
Answer: 0.832

Question: For TCCAGTTGGTCAAAGGTCACACACTCGAAATGCG, which PBM binding z-score is on record?
Answer: 5.31

Question: Which PBM binding z-score does the source give for ATACCAAGGTGATCGTGAGGTCGTAGATACTAAC here?
Answer: 2.42

Question: For AGAATGAGGTTATAAGTAGATCAGGGAAGAAAGT, which PBM binding z-score is on record?
Answer: 1.26

Question: With AGAATGAGGTTATACGTAGATCACGGAAGAAAGT as the sequence, how does the PBM binding z-score read?
Answer: 1.61

Question: Which PBM binding z-score does the source give for GCTGCTAGGTCAACTGATGGTCAGCGAAAGCTCG here?
Answer: 1.73

Question: GGAACGAGGGAAAAGTTGATAGCATCTGTCGACG was tested. Which PBM binding z-score did it give?
Answer: -0.649

Question: CCTAGTTGGTAAGGAGGTCACACACCGGATATGA was tested. Which PBM binding z-score did it give?
Answer: 3.53

Question: Which PBM binding z-score does the source give for CCTCGGAGGACAACAGGAGGCCAGAGCTGCCAGA here?
Answer: -0.504

Question: Which PBM binding z-score does the source give for CTAACTAGGTCAAAGGTCAAAGTCGAGCCAACCA here?
Answer: 6.59

Question: For TCTAGTTGGTCAAAGGTCACTCACTCGAAATGCG, which PBM binding z-score is on record?
Answer: 4.92

Question: Which PBM binding z-score does the source give for CCTAGTTGGTCGGGAGGTCACACACCGGATATGA here?
Answer: 3.78

Question: How did the PBM binding z-score turn out when TGAATGAGGTTAACGATCAGGGAACGTGGCGTCG was run?
Answer: 1.05

Question: How did the PBM binding z-score turn out when GGAACGAGGGCAAAGTTGATAACATCTGTCGACG was run?
Answer: 1.68

Question: TCTGCTGGGTCAGTTGGTCAGCTAACGAGCTGCC was tested. Which PBM binding z-score did it give?
Answer: 0.238

Question: With ACAGACAGGTGATGAAAGTAACTCAGGCTATCAT as the sequence, how does the PBM binding z-score read?
Answer: -0.184

Question: How did the PBM binding z-score turn out when AATATTAGTTGAGACGAGGGCAACCGATAGGTTG was run?
Answer: 1.01

Question: With CCTTACGGGTCACTGACAGGTTATAGCCTTTGGA as the sequence, how does the PBM binding z-score read?
Answer: 3.77

Question: CCTACTGTGCCAAAGGTCATTGATTCCAATGCTC was tested. Which PBM binding z-score did it give?
Answer: 5.13

Question: CGAACTAGGTCAGAACTGGACAGTGAAGGATGAT was tested. Which PBM binding z-score did it give?
Answer: 0.181
